# Experimental data published in a collection of fitness landscapes (doi:10.1126/science.1257360).
# The full ranking holds about 140,000 sequences; the median of “enrichment ratio after two sorts for PhoP signalling” is about 0, and the highest 2% start at about 11. For the sample, the highest values were picked, then their nearest neighbours and some sequences at random.
# B1: PhoQ; a variant is named by its letters at X, in order, P23837 (parent)
# chain: MKKLLRLFFPLSLRVRFLLATAAVVLVLSLAYGMVALIGYSVSFDKTTFRLLRGESNLFYTLAKWENNKLHVELPENIDKQSPTMTLIYDENGQLLWAQRDVPWLMKMIQPDWLKSNGFHEIEADVNDTSLLLSGDHSIQQQLQEVREDDDDAEMTHSVAVNVYPATSRMPKLTIVVVDTIPVELKSSYMVWSWFIYVLSANLLLVIPLLWVAAWWSLRPIEALAKEVRELEEHNRELLNPATTRELTSLVRNLNRLLKSERERYDKYRTTLTDLTHSLKTPLXXLQXXLRSLRSEKMSVSDAEPVMLEQISRISQQIGYYLHRASMRGGTLLSRELHPVAPLLDNLTSALNKVYQRKGVNISLDISPEISFVGEQNDFVEVMGNVLDNACKYCLEFVEISARQTDEHLYIVVEDDGPGIPLSKREVIFDRGQRVDTLRPGQGVGLAVAREITEQYEGKIVAGESMLGGARMEVIFGRQHSAPKDE
# Variants of: B1
# Assay: enrichment ratio after two sorts for PhoP signalling (ratio (wild type AVST 3.29)); higher = more functional
# Conditions: with PhoP (E. coli)
row,Variant,enrichment ratio
1,LQGT,≤ 0.25
2,RYHM,≤ 0.25
3,FHIH,≤ 0.25
4,PDKA,≤ 0.25
5,SRGW,2.5
6,SCGW,20.5
7,KYGW,≤ 0.25
8,SVGW,14.4
9,SVGD,≤ 0.25
10,SVHW,≤ 0.25
11,SYGW,≤ 0.25
12,SQGW,≤ 0.25
13,SIGW,11.7
14,TMAH,1.31
15,NNEC,≤ 0.25
16,VWTE,≤ 0.25
17,RHES,≤ 0.25
18,IKSM,≤ 0.25
19,WYNQ,≤ 0.25
20,MFWL,≤ 0.25
21,TARM,≤ 0.25
22,TAAM,13.6
23,KANE,≤ 0.25
24,TATI,5.19

row,Variant,enrichment ratio
1,IAEM,≤ 0.25
2,TAGE,≤ 0.25
3,TATM,27
4,LQEM,≤ 0.25
5,TAEM,25.7
6,TANE,18.3
7,KAAM,≤ 0.25
8,YATM,≤ 0.25
9,LGLR,≤ 0.25
10,IPIH,≤ 0.25
11,IDYN,≤ 0.25
12,LPTD,≤ 0.25
13,HEFY,≤ 0.25
14,DTSM,≤ 0.25
15,TANM,19.5
16,TAWM,9.41
17,YANM,0.317
18,TANS,11.9
19,TANL,10
20,TANK,≤ 0.25
21,TACK,11.6
22,NAGL,≤ 0.25
23,TAPM,≤ 0.25
24,KAGL,≤ 0.25

row,Variant,enrichment ratio
1,TAGL,12.4
2,KANM,≤ 0.25
3,ERPF,≤ 0.25
4,TCLM,1.01
5,EGYT,≤ 0.25
6,LDPK,≤ 0.25
7,DMWR,≤ 0.25
8,EPFH,≤ 0.25
9,QHGK,≤ 0.25
10,DCLA,≤ 0.25
11,YSEC,≤ 0.25
12,TAGM,13.2
13,KACM,≤ 0.25
14,NAWE,≤ 0.25
15,KAWE,≤ 0.25
16,NWCM,≤ 0.25
17,YANA,≤ 0.25
18,KANA,≤ 0.25
19,TAGD,9.3
20,TAVM,2.01
21,TAWE,24.5
22,TACM,12.4
23,TANA,15.9
24,QGRI,≤ 0.25

row,Variant,enrichment ratio
1,SQSD,≤ 0.25
2,AVQG,≤ 0.25
3,ICYL,≤ 0.25
4,MLLM,7.62
5,DQQR,≤ 0.25
6,KFML,≤ 0.25
7,GDAW,≤ 0.25
8,HFFI,≤ 0.25
9,RKHF,≤ 0.25
10,WQPT,≤ 0.25
11,ALSK,2.03
12,NISQ,≤ 0.25
13,YTSQ,≤ 0.25
14,ADSQ,≤ 0.25
15,AKSQ,20.1
16,TTSQ,16.8
17,KQSQ,≤ 0.25
18,CISQ,55.8
19,RISQ,≤ 0.25
20,AHSQ,≤ 0.25
21,VLSQ,≤ 0.25
22,ALSQ,16.2
23,TLEP,≤ 0.25
24,DVCT,≤ 0.25

row,Variant,enrichment ratio
1,TMFF,≤ 0.25
2,ATSQ,11.6
3,AISQ,15.6
4,GTSQ,5.69
5,WISQ,≤ 0.25
6,VHSQ,≤ 0.25
7,ATSK,4.37
8,GRRA,≤ 0.25
9,KANK,≤ 0.25
10,LHPY,≤ 0.25
11,YEKR,≤ 0.25
12,IVLL,1.17
13,SGWR,≤ 0.25
14,SQSV,11.9
15,NSSV,≤ 0.25
16,KSTA,≤ 0.25
17,SGDW,≤ 0.25
18,KSSV,≤ 0.25
19,TSSV,20
20,SPTA,≤ 0.25
21,TVTA,19.9
22,SDSV,5.55
23,SGSV,12.1
24,SRSV,≤ 0.25

row,Variant,enrichment ratio
1,VCWY,≤ 0.25
2,PCPR,≤ 0.25
3,KLGA,≤ 0.25
4,AKGF,≤ 0.25
5,EKFN,≤ 0.25
6,AGVG,1.3
7,IANT,≤ 0.25
8,DDSV,≤ 0.25
9,NVSV,≤ 0.25
10,TLSV,16.7
11,TQSV,20.7
12,VLSV,≤ 0.25
13,SESV,16.9
14,SISV,11.6
15,KYSV,≤ 0.25
16,SCSV,9.38
17,SLSV,7.73
18,LLSV,≤ 0.25
19,LASV,≤ 0.25
20,EDTD,≤ 0.25
21,RDHH,≤ 0.25
22,GWHV,≤ 0.25
23,YFPW,≤ 0.25
24,LVPS,≤ 0.25

row,Variant,enrichment ratio
1,NTCA,≤ 0.25
2,HTEF,≤ 0.25
3,LAEC,≤ 0.25
4,IDHP,≤ 0.25
5,TMSV,16.5
6,KASV,≤ 0.25
7,KMSV,≤ 0.25
8,HCSV,≤ 0.25
9,WPTA,14.3
10,TVSV,14.9
11,NASV,≤ 0.25
12,WPTD,≤ 0.25
13,TASV,17.9
14,WPTS,≤ 0.25
15,DMSV,≤ 0.25
16,SPSV,≤ 0.25
17,VEEC,≤ 0.25
18,ITEG,0.328
19,RMAH,≤ 0.25
20,NGEP,≤ 0.25
21,ATVR,4.36
22,QILH,≤ 0.25
23,MNDG,≤ 0.25
24,GVPD,≤ 0.25

row,Variant,enrichment ratio
1,VQKT,≤ 0.25
2,RQKC,≤ 0.25
3,HSFA,≤ 0.25
4,ICYS,≤ 0.25
5,FLCS,≤ 0.25
6,TMVF,≤ 0.25
7,HRMC,≤ 0.25
8,ASMC,12.1
9,RGMC,≤ 0.25
10,PTMC,≤ 0.25
11,NSMC,≤ 0.25
12,TKMC,77.6
13,GGMC,≤ 0.25
14,TGMC,31.9
15,ATMC,11.2
16,HKMC,≤ 0.25
17,HFMC,≤ 0.25
18,HIMC,48.5
19,AARL,≤ 0.25
20,DMIF,≤ 0.25
21,PFMC,≤ 0.25
22,NGMC,≤ 0.25
23,FCMC,≤ 0.25
24,TFMC,16.5

row,Variant,enrichment ratio
1,SGMC,12.8
2,SGFC,≤ 0.25
3,TRMC,2.53
4,KFMC,≤ 0.25
5,TIMC,9
6,KSMC,≤ 0.25
7,FSMC,16.1
8,HGMC,13.3
9,KDFY,≤ 0.25
10,EPYY,≤ 0.25
11,FDYI,≤ 0.25
12,QVCS,≤ 0.25
13,LEAV,≤ 0.25
14,REVC,≤ 0.25
15,FGTK,≤ 0.25
16,RCMC,≤ 0.25
17,ANRM,≤ 0.25
18,AVMM,52.7
19,TKMM,31.6
20,ANRA,≤ 0.25
21,ANMM,32.7
22,FVMM,8.76
23,TVMM,0.563
24,MEMM,0.38

row,Variant,enrichment ratio
1,HKMM,≤ 0.25
2,ACMM,14.1
3,HPRS,≤ 0.25
4,SFMM,0.454
5,EPTF,≤ 0.25
6,ATNR,≤ 0.25
7,FVFQ,≤ 0.25
8,DMFY,≤ 0.25
9,NDFH,≤ 0.25
10,YEAF,≤ 0.25
11,WSCA,≤ 0.25
12,AHMM,≤ 0.25
13,AKMM,30.4
14,APMM,≤ 0.25
15,ARMM,5.29
16,AIMM,35.5
17,ASMM,41.3
18,ADMM,≤ 0.25
19,VRMM,≤ 0.25
20,AYMM,≤ 0.25
21,AAMM,13
22,AAPM,4.08
23,IEAL,≤ 0.25
24,NQSL,≤ 0.25

row,Variant,enrichment ratio
1,PQWK,≤ 0.25
2,SKWQ,≤ 0.25
3,TVCI,0.444
4,TVME,11.7
5,TVCE,13.5
6,TSKH,≤ 0.25
7,TVSH,15.9
8,PVME,≤ 0.25
9,SPSH,≤ 0.25
10,KSSH,≤ 0.25
11,KCME,≤ 0.25
12,TSSH,11.3
13,TVHE,≤ 0.25
14,HCSH,≤ 0.25
15,HTVK,≤ 0.25
16,KMRS,≤ 0.25
17,IPKF,≤ 0.25
18,AQWL,≤ 0.25
19,PAAR,≤ 0.25
20,LETM,≤ 0.25
21,RMVY,≤ 0.25
22,SPCA,≤ 0.25
23,PVCA,≤ 0.25
24,NVCS,≤ 0.25

row,Variant,enrichment ratio
1,TVCS,11.4
2,TVCA,14.5
3,PVCS,≤ 0.25
4,PKSQ,≤ 0.25
5,RQKT,≤ 0.25
6,IWNV,≤ 0.25
7,LQKK,≤ 0.25
8,LFFM,≤ 0.25
9,ITFY,≤ 0.25
10,WWLL,≤ 0.25
11,SNCS,19.6
12,SNAI,22
13,SQCS,14.7
14,SNNW,1.31
15,SFAI,≤ 0.25
16,IQCS,≤ 0.25
17,SNIF,≤ 0.25
18,WQCS,≤ 0.25
19,LNAI,≤ 0.25
20,GFWW,1.03
21,LGGY,≤ 0.25
22,ESVH,≤ 0.25
23,PMVM,≤ 0.25
24,KCTV,≤ 0.25

row,Variant,enrichment ratio
1,KCTF,≤ 0.25
2,GMTV,0.937
3,TCTF,12.4
4,LSTF,≤ 0.25
5,TCTV,12.6
6,LQSN,≤ 0.25
7,PMKC,≤ 0.25
8,AKDL,≤ 0.25
9,NKTC,≤ 0.25
10,MEFC,12.8
11,METC,45.8
12,MESC,10.2
13,MEFA,≤ 0.25
14,MFTC,≤ 0.25
15,MKFC,≤ 0.25
16,LQYS,≤ 0.25
17,KENY,≤ 0.25
18,IMSK,≤ 0.25
